Measurements published in ChEMBL document CHEMBL1157539, “Thousands of chemical starting points for antimalarial lead identification” (Nature, 2010).

Tests used:
Type in all cases: functional
Plasmodium falciparum [1] = experiment: GSK_TCMDC: Inhibition of Plasmodium falciparum 3D7 in whole red blood cells, using parasite LDH activity as an index of growth. Test compounds present at 2uM
Plasmodium falciparum [2] = experiment: GSK_TCMDC: Inhibition of Plasmodium falciparum Dd2 in whole red blood cells, using parasite LDH activity as an index of growth. Test compounds present at 2uM
HepG2 = experiment: GSK_TCMDC: Percent inhibition of human HepG2 cell line. Test compounds present at 10uM.

Row | Structure (SMILES) | Inhibition (Plasmodium falciparum [1]) [%] | Inhibition (Plasmodium falciparum [2]) [%] | Inhibition (HepG2) [%]
1 | COc1ccc(S(=O)(=O)NCCCC2CCN(CCCCCNC(=O)C=Cc3ccc(Cl)c(Cl)c3)CC2)cc1 | 85 | 12 | 24
2 | CCOc1ccc(-c2nonc2NC(=O)c2ccc(Cl)cc2)cc1OCC | 94 | 47 | 28
3 | CCCCCCOc1ccc(C(=O)NCCC2CCN(CCCCCNC(=O)C=Cc3ccc(Cl)c(Cl)c3)CC2)cc1 | 99 | 10 | 13
4 | CC(=O)Nc1ccc(CN2CCC(CNC(=O)c3cc(-c4cccc(C(F)(F)F)c4)cs3)C2)cc1.O=C(O)C(F)(F)F (centres undefined) | 97 | 3 | 24
5 | O=C(O)C(F)(F)F.O=c1[nH]ccc2nc(N[C@@H]3CCNC3)nc(Nc3ccc4c(c3)S(=O)(=O)CC4)c12 | 100 | 99 | 0
6 | CCN(CCCNc1nc(=S)[nH]c2cc(OC)c(OC)cc12)c1ccccc1 | 100 | 23 | 14
7 | Cc1cc(N[C@@H](Cc2ccccc2)C(=O)NCCCOC(C)C)nc(NCCc2ccc(F)cc2)n1.O=C(O)C(F)(F)F | 100 | 36 | 15
8 | CC(C)CCN1CCCN(Cc2cccc(NC(=O)c3cc4ccccc4s3)c2)CC1.O=C(O)C(F)(F)F | 96 | 8 | 34
9 | c1cc(Nc2nccc(-c3cnn4ncccc34)n2)cc(-c2cnco2)c1 | 96 | 83 | 54
10 | CCCC(C(=O)OCCNC)(c1ccccc1)c1ccccc1.Cl | 98 | 96 | 7
11 | COc1ccc(-c2cnc3ccc(NCc4ccc(F)cc4)nn23)cc1OC | 97 | 99 | 35
12 | Br.CCCC1N=C(N)N=C(N)N1c1ccc(OC)cc1 (centres undefined) | 96 | 4 | 0
13 | O=C(O)C(F)(F)F.Oc1ccc(CCCNc2nc(NCc3cccc4ccccc34)nc(N3CCCNCC3)n2)cc1 | 96 | 62 | 98
14 | COc1c(C2CCN(CCCCNC(=O)c3ccc(-c4ccc(C#N)cc4)cc3)CC2)cc(Cl)c2c1CCCC2 | 93 | 59 | 45
15 | O=C(NCc1ccccc1)c1ncn(CCCN2CCC(N3CCCC3)CC2)c1-c1ccc(Cl)c(Cl)c1.O=CO | 89 | 36 | 8
16 | CN1CCCN(c2ccnc3cc4c(cc23)N(C(=O)c2ccccc2Cl)CC4)CC1.Cl | 88 | 30 | 4
17 | Cc1nc(-c2cccc(NCc3ccccc3)c2)[nH]c1C.Cl | 100 | 48 | 16
18 | CN(C)CCOc1ccc(N2CCN(CCCCNC(=O)c3ccc(NC(=O)c4ccc(Cl)cc4)cc3)CC2)cc1 | 99 | 98 | 13
19 | CC(Cc1ccc(OCC(=O)NCC2CCN(CCc3cccc(Cl)c3)CC2)cc1)NCCc1cccc(Cl)c1.Cl (centres undefined) | 96 | 85 | 100

Row | Structure (SMILES) | Inhibition (Plasmodium falciparum [1]) [%] | Inhibition (Plasmodium falciparum [2]) [%] | Inhibition (HepG2) [%]
20 | COc1ccc(C2CCC(NCCCCNC(=O)c3ccc(NC(=O)c4ccc(Cl)cc4)cc3)CC2)cc1 (centres undefined) | 99 | 7 | 23
21 | c1ccc(CNc2nc(NCCN3CCCCC3)nc3ccccc23)cc1 | 87 | 8 | 19
22 | Br.Cc1ccc(OCCCON2C(=N)N=C(N)NC2(C)C)cc1C | 96 | 94 | 57
23 | Cc1cccc2nc(-c3ccc(-c4ccc(NC(=O)Nc5cccc(C#N)c5)cc4)cc3)[nH]c12 | 100 | 100 | 28
24 | CCCc1cc(OC)c(CC2c3cccc(O)c3CCN2C)cc1OC.Cl (centres undefined) | 100 | 99 | 3
25 | Fc1ccc2[nH]c(-c3cccc(-c4cccc(CNCc5cnn(-c6ccccc6)n5)c4)c3)nc2c1.O=C(O)C(F)(F)F | 91 | 57 | 18
26 | Cc1cc(C)cc(Oc2c(C(F)(F)F)oc3c(CN4CC(C)OC(C)C4)c(O)ccc3c2=O)c1 (centres undefined) | 89 | 54 | 5
27 | CCCCC(CC)NC(=O)[C@H]1CNCCN1C(=O)CCCc1ccccc1.O=C(O)C(F)(F)F (some centres undefined) | 94 | 0 | 5
28 | Cc1cccc2nc(-c3cccc(-c4ccc(NC(=O)Nc5ccc(Cl)c(Cl)c5)cc4)c3)[nH]c12 | 100 | 83 | 53
29 | Cc1cc(NCCCN2CCCC2=O)n2c(nc3ccccc32)c1C#N | 93 | 48 | 4
30 | O=C(Nc1ccc(S(=O)(=O)N2CCOCC2)cc1)c1cc(-c2cc(Cl)ccc2O)n[nH]1 | 96 | 59 | 40
31 | O=C(Nc1ccc(-c2ccccc2)cc1)Nc1cccc(Cn2nc(Cl)c(N3CCCNCC3)cc2=O)c1.O=C(O)C(F)(F)F | 100 | 37 | 13
32 | CCCNCc1ccc(-c2ccc(CN(Cc3cccs3)C(=O)C3CCN(C)CC3)cc2)nc1.O=C(O)C(F)(F)F | 99 | 35 | 10
33 | O=C(Nc1ccc(N2CCN(c3ncccc3C(F)(F)F)CC2)nc1)c1cccs1 | 83 | 40 | 7
34 | O=C(/C=C/c1ccc(Cl)c(Cl)c1)NCCCCCN1CCC(NC(=O)c2ccc3ccccc3c2)CC1 | 87 | 20 | 8
35 | CCNc1c2ccc(Cl)cc2nc2ccc(OC)cc12.Cl | 99 | 100 | 16
36 | c1ccn2c(-c3ncnc(NCc4ccc5c(c4)CCO5)n3)cnc2c1 | 86 | 47 | 12
37 | O=C(/C=C/c1ccc(Cl)c(Cl)c1)NCCCCCN1CCN(C(=O)Nc2cccc(F)c2)CC1 | 91 | 1 | 12
38 | O=C(Nc1cccc(-c2cccc(-c3nc4cc(F)ccc4[nH]3)c2)c1)c1ccoc1 | 98 | 35 | 36
